Hits are enriched below; roughly 10% of the tested compounds scored in any of these assays.
HPGD block: HPGD (human) dehydrogenase inhibition. P15428. purified HPGD, NADH fluorescence kinetic, PGE2 substrate. Potency, µM, for the others: at the top dose activity change, negative = inhibition, usual class: inhibitors. 150,000 compounds, 4.3% hits. AID 894; note: potency is the fitted concentration of half-maximal effect
Target sequence (P15428 whole entry, looked up): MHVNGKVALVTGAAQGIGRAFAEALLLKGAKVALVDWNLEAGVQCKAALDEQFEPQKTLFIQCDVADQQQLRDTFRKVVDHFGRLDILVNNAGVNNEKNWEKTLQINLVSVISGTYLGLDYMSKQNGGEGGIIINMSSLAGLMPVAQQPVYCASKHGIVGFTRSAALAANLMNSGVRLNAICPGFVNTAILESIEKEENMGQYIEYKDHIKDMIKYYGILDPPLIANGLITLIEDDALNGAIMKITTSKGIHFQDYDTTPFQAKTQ
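20 nM HPGD preincubated 15 min at room temperature with compound in 50 mM Tris-HCl pH 8, 0.01% Tween 20. Started with 1 mM NAD+ and 30 uM prostaglandin E2; NADH fluorescence (360/450 nm) read 5 times over 30-s intervals, last minus first.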
ALDH1A1 block: blocks purified human ALDH1A1 activity | P00352 | Purified ALDH1A1, NADH fluorescence, propionaldehyde substrate | Potency, µM (top dose mostly 75.3 µM), inactives show top-dose activity, negative = inhibition, actives largely listed as inhibitors | 220,000 compounds, 7.3% hits | AID 1030;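 note: potency is the fitted concentration of half-maximal effect; plate controls were no enzyme wells and a reference inhibitor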
Lamin A splicing: LMNA splicing modulation; 200,000 compounds, 0.01% hits; AID 1487; Potency, µM (doses to about 46.1 µM), without a hit: at the highest dose ratio change, negative = inhibition, most hits filed as inhibitors; HeLa LMNA splicing GFP/RFP minigene ratio, 48 h; active = well fitted inhibition curve with a large enough effect in the signal ratio, with a control signal flat, not every such curve was filed as active; inconclusive = small, poorly fitted or top-dose-only effect, or effect the other way, or a change in a side signal; the % refers to the signal ratio; note: potency is the fitted concentration of half-maximal effect
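S3 HeLa cells stably expressing lamin A-EGFP splicing minigene plus DsRed2, 600 cells/well, 48 h compound exposure at 37C. Laser-scanning cytometry; analysed as GFP (500-530 nm)/RFP (575-640 nm) total intensity ratio; 0.5% DMSO vehicle.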
PNC inhibitor: blocks assembly of the perinucleolar compartment | PC3M PTB-GFP, PNC prevalence imaging, 16 h; hits give low values | activity change (PNC), negative = inhibition, % at 10 µM | 140,000 compounds, 3.1% hits;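 active = readout at or below -70, meaning at least 70% loss of cells showing the perinucleolar compartment, a nuclear body marking cancer cells; inconclusive = readout between -30 and a set limit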;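 note: plate controls were DMSO wells for no effect and camptothecin positive control wells for full effect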
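PC3M cells stably expressing PTB-GFP, 750–1000 cells/well, treated 16 h at 37 °C with compound (23 nl of library stock), in duplicate. After paraformaldehyde fixation and Hoechst stain, imaged at 20x; PNC prevalence scored by image analysis.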
Luc counter: blocks Kinase-Glo luciferase, a counter-screen artifact; Kinase-Glo luciferase, ATP luminescence, 8 min; Q27757; AID 1379; Potency, µM (doses to about 38.3 µM), without a hit: at the top dose activity change, negative = inhibition, usual class: inhibitors; 200,000 compounds, 0.28% hits; active = well fitted inhibition curve with a large enough effect; inconclusive = small, poorly fitted or top-dose-only effect; note: potency is the fitted concentration of half-maximal effect; nearly all actives have a fitted effect of over 60% in size
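Substrate mix (final 50 mM imidazole pH 7.2, 50 mM KCl, 7 mM MgCl2, 10 uM ATP, 0.01% Tween 20, 0.05% BSA) plus pin-tool compound, then Kinase-Glo detection mix; 8 min ambient, luminescence read.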
Starred values were filed as active, the others as inactive; ? = inconclusive; / = no result given; [ ] = dose if it differs, or a comment. Unless noted, calls come from the whole dose curve; as a rule, active = well fitted inhibition curve with a large enough effect (not every such curve was filed as active); inconclusive = small, poorly fitted or top-dose-only effect, or another doubt; inactive = no such curve, though single readings can be large or run the other way. Unless noted, % is set by controls: 0 for no effect and ±100 for the full control effect.

SMILES	HPGD block	ALDH1A1 block	Lamin A splicing	PNC inhibitor	Luc counter
Cc1cccc(C)c1-n1nnnc1-c1cnccc1C(F)(F)F	/	20µM*	/	/	/
NC(=O)COC(=O)CNC(=O)c1ccc(Cl)cc1	0%	2µM*	11%	19	0%
Cc1ccccc1CN1C(=O)c2ccccc2Sc2ccc(C(=O)NC(C)c3ccccc3)cc21 (centres undefined)	/	/	-14%[46 µM]	/	/
O=C(c1cc2ncc(CCCl)cn2n1)N1CCCCCC1	1µM*	?	10%	20	0%
Cc1ccc(CC(=O)N2CCC(c3nc4c(nnn4Cc4ccccc4)c(=O)[nH]3)CC2)cc1	?	-7%	7%	15	1%
Nc1c(C(=O)N2CCOCC2)sc2nc3c(cc12)CCC3	/	6%	19%[46 µM]	/	11µM*
Cc1c2cnccc2c(C)c2c1c1ccccc1n2CCOC(=O)c1ccccc1	?	-15%[13.5 µM]	/	/	0%[7.66 µM]
Cc1cc(C)cc(NC(=O)CN2CCCN(S(=O)(=O)c3ccc(Br)s3)CC2)c1	-12%	?	?	12	0%
O=C(N1CCOCC1)n1cnc2ccccc21	-9%	-3%	-9%	-100*	-1%
COc1ccccc1NS(=O)(=O)c1cccc(C(=O)NN=C2CCCC2)c1	/	13µM*	/	/	1%
COc1cc(/C=C2/C(=O)NN(c3ccc(Cl)cc3)C2=O)ccc1OC(=O)c1ccco1	7.9µM*	?	-2%	19	1%
CC1CCN(c2ccc(-c3cccc(NS(=O)(=O)c4ccc(F)cc4F)c3)nn2)CC1	/	/	-17%[46 µM]	/	/
O=C(O)CCn1[nH]c(=O)ccc1=O	-11%	2%	-3%	-100*	2%
Cc1ccc(CN(C(=O)c2ccc([N+](=O)[O-])cc2)c2ccccn2)cc1	/	/	-5%[46 µM]	/	/
Cn1c(SCC(=O)Nc2ccc3cn[nH]c3c2)nnc1-c1cnccn1	-9%	1%	5%	-100*	11%
COc1cccc(-n2c(CN3CCN(Cc4ccccc4)CC3)nc3ccc([N+](=O)[O-])cc3c2=O)c1	-2%	24µM*	-15%	?	4%
COc1ccc(/C=C/C(=O)c2cc(O)ccc2O)cc1	?	?	/	/	-13%
O=C(CN1C(=O)C2C3C=CC(C3)C2C1=O)OCC(=O)c1ccccc1 (centres undefined)	25µM*	0%	2%	5	-7%
COC(=O)c1c(NC(=O)/C=C/C(=O)O)sc(C)c1-c1ccc(C(C)C)cc1	/	7.9µM*	?	/	0%
O=C(c1cnccn1)N1CCC2(CCCN(c3ccc(-c4ccccc4)cc3)C2)CC1	-5%	?	/	/	-4%
CCCc1cc(=O)[nH]c(SCc2nc(-c3ccc(C)cc3)no2)n1	/	/	-11%[46 µM]	/	/
CCc1ccc2nc(N(CCN(CC)CC)C(=O)c3ccco3)sc2c1	/	/	6%[46 µM]	/	/
O=c1oc2ccccc2cc1-c1nc2ccccc2o1	?	?	16%	70	?
CC#CCOCC/C=C1/c2ccccc2C(OC)C1C (centres undefined)	/	-8%[13.5 µM]	/	/	/
Cc1ccc(NC(=O)COC(=O)CC2CCCC2)cc1Cl	/	22µM*	-18%[46 µM]	/	1%
SMILES	HPGD block	ALDH1A1 block	Lamin A splicing	PNC inhibitor	Luc counter
Cc1[nH]c(=S)c(C#N)c(C)c1C(=O)Nc1ccccc1	22µM*	?	7%	18	-1%
COC(=O)c1cccc(NC(=O)c2cnoc2C)c1	-21%	9%	-6%	-119*	0%
O=C1CC(=O)N(c2ccccc2)N1c1ccccc1	-7%	-13%	-8%	?	-1%
CC(C)(C)c1ccc(S(=O)(=O)Nc2ccc(Cc3ccncc3)cc2)cc1	-11%	1.1µM*	?	?	-2%
Fc1cccc(CSc2ncnc3c2ncn3[C@H]2CCCS2)c1	-24%	-12%[13.5 µM]	/	/	1%[7.66 µM]
CC(C)NC(=O)N1CCC2(CC1)CCN(C(=O)c1cnccn1)CC2	-11%	-1%	/	/	-1%
O=C(O)C1OC(Oc2cc3oc(-c4ccccc4)cc(=O)c3c(O)c2O)C(O)C(O)C1O (centres undefined)	4.5µM*	?	?	?	-1%
Cc1cc2nc(-c3ccco3)cc(C(F)(F)F)n2n1	-28%	14µM*	2%	?	2%
C/C(=N\NC(=O)c1ccccc1[N+](=O)[O-])c1ccc(Br)s1	/	3%	11%[46 µM]	/	2%
Cc1ccc(C(=O)Nc2nc3ccccc3s2)s1	?	?	?	25	13µM*
Cc1ccc(CCNC(=O)c2cnc3c(-c4ccc(F)cc4)c(C)nn3c2C)cc1	/	/	-14%[46 µM]	/	/
COCCn1c(=O)c(-c2cn(C)c3ccccc23)nc2cnc(N3CCNCC3)nc21	/	?	-7%	/	/
Cc1nc(NS(=O)(=O)c2ccccc2)sc1NC(=O)OCCN(C)C	-4%	14µM*	1%	36	-1%
Cc1nn(Cc2ccc(Cl)cc2Cl)c(C)c1NC(=O)CCl	-12%	8.9µM*	?	-9	-1%
COc1ccc(C(c2c(C)[nH]n(C(N)=S)c2=O)C(C#N)C#N)cc1 (centres undefined)	32µM*	13µM*	-6%	?	0%
NS(=O)(=O)c1ccc(NC(=S)NC2CCCCC2)cc1	/	-12%	24%[46 µM]	/	2%
CN(C)c1ccc(C(=O)OCC(=O)Nc2ccc(N3CCOCC3)cc2)cc1	/	13µM*	/	/	/
CSc1nnc(-c2ccc([N+](=O)[O-])cc2)o1	/	-15%	?	/	-2%
Cc1ccc(SCCNS(=O)(=O)c2ccc(F)cc2)cc1	-7%	16µM*	-15%	4	2%
N/C(=N\OC(=O)c1ccco1)c1ccccn1	/	-11%	/	/	13µM*
CCOC(=O)c1c(S(=O)(=O)N2CCC(C(=O)Nc3ccc(F)cc3F)CC2)c(C)n(C)c1C	/	/	12%[46 µM]	/	/
COc1ccccc1Cn1nnc2c(=O)[nH]c(C3CCN(C(=O)c4ccccc4Cl)CC3)nc21	14µM*	?	19%	-24	4%
O=C(Oc1ccccc1/C=C\C(=O)c1cc2ccccc2o1)c1ccccc1	-24%	11µM*	-13%	2	-1%
COc1ccc(O)c(/C=N/c2sc(C)c(C)c2C#N)c1	25µM*	10µM*	-3%	30	-8%
O=C(OCc1cc(=O)n2c3c(sc2n1)CCCC3)c1cccc(NC(=O)c2ccccc2F)c1	/	/	-7%[46 µM]	/	/
COC(=O)c1ccc(NC(=O)CN2C(=O)C3C4C=CC(C4)C3C2=O)cc1 (centres undefined)	20µM*	3%	5%	20	-5%
COc1ccc2nc3c(cc2c1)Cc1ccccc1-3	?	?	/	/	13µM*
O=C(Nc1ccc(F)cc1)c1ccccc1	-12%	6%	6%	20	-6%

Screening data as filed in PubChem BioAssay.
